Data reported in PubChem BioAssay (Tox21).
Records with an inconclusive call do not appear. The source made the active and inactive calls. The call rests on the fitted dose curve; in most records, active means well fitted curve in the direction sought with a large enough effect in the repeat runs; inconclusive means weak or mixed curves; inactive means no such curve, though single readings can be large; an effect the other way counts as inactive or inconclusive.

How the values were obtained:
[1] = molecular target: Cytochrome P450 2C19 (Homo sapiens) (UniProt P33261); assay: Cytochrome P450 Family 2 Subfamily C Member 19 (CYP2C19) small molecule antagonists: luciferase reporter qHTS assay (AID 1671197); conditions: P450-Glo CYP2C19 enzyme, luciferin luminescence, 1 h; series mostly up to 52.9 µM; further: nearly all actives have a fitted effect of over 65% in size; further: potency means the concentration at half of the fitted maximal effect
Cytochrome P450 2C19 (Homo sapiens), sequence (P33261 whole entry, looked up): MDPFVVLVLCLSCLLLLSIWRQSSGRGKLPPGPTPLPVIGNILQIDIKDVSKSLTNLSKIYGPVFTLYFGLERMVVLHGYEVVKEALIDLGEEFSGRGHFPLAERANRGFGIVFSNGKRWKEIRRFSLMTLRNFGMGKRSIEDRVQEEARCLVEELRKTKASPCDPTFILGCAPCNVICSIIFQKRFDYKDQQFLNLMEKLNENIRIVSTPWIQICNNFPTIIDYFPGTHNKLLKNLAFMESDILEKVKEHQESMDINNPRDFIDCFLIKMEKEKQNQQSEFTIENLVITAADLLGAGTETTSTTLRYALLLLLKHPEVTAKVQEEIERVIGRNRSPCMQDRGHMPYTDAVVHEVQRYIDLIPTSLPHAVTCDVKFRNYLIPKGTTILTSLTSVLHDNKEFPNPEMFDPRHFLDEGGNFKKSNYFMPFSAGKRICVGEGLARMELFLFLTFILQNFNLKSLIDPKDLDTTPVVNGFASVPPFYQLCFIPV
Procedure, shortened: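 Relative luminescence units recorded 20 min after the detection reagent stopped a 1 h, 37C CYP2C19 reaction on proluciferin substrate, which was started by NADPH regeneration following 10 min room-temperature compound preincubation; ketoconazole positive control.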

[2] = molecular target: Cytochrome P450 2C9 (Homo sapiens) (UniProt P11712); assay: Cytochrome P450 Family 2 Subfamily C Member 9 (CYP2C9) small molecule antagonists: luciferase reporter qHTS assay (AID 1671198); conditions: P450-Glo CYP2C9 enzyme assay, luciferin luminescence; series mostly up to 115 µM; further: nearly all actives have a fitted effect of over 50% in size; further: potency means the concentration at half of the fitted maximal effect
Cytochrome P450 2C9 (Homo sapiens), sequence (P11712 whole entry, looked up): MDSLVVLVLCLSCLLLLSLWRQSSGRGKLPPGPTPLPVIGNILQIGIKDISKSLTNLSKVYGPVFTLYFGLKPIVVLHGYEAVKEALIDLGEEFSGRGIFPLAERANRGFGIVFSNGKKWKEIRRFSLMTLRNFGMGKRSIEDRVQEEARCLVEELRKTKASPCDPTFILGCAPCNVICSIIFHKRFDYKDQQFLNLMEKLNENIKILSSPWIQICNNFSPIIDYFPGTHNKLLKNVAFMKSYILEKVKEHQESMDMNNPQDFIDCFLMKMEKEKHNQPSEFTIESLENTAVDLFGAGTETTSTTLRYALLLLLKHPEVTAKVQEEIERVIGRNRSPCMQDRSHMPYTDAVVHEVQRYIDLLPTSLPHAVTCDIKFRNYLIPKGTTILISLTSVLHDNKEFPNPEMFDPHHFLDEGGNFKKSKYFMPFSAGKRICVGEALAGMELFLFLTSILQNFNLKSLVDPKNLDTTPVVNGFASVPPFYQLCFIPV
Procedure, shortened: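 Enzyme-substrate mix preincubated with compound 10 min at room temperature; reaction started with NADPH regeneration solution, 1 h 37C. Luminescent luciferin product read after 20 min detection reagent.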

[3] = molecular target: Cytochrome P450 1A2 (Homo sapiens) (UniProt P05177); assay: Cytochrome P450 Family 1 Subfamily A Member 2 (CYP1A2) small molecule antagonists: luciferase reporter qHTS assay (AID 1671199); conditions: P450-Glo CYP1A2 enzyme, luciferin luminescence, 1 h; series mostly up to 53 µM; further: nearly all actives have a fitted effect of over 50% in size; further: potency means the concentration at half of the fitted maximal effect
Cytochrome P450 1A2 (Homo sapiens), sequence (P05177 whole entry, looked up): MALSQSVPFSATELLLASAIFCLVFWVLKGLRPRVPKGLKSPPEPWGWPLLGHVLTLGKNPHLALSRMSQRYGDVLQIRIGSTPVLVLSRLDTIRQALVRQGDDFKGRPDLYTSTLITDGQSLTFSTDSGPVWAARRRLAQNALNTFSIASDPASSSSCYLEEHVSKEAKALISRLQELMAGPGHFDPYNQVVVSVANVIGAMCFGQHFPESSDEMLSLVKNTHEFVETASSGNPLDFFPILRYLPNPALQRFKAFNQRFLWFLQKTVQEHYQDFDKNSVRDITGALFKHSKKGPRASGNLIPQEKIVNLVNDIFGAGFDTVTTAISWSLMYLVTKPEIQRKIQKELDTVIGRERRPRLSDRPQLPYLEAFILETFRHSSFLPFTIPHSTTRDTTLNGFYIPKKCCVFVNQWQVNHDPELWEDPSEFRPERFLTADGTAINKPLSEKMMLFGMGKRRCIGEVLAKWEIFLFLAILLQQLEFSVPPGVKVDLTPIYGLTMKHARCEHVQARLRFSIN
Procedure, shortened: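 Steps: enzyme-substrate mix dispensed; test compounds and furafylline control pinned in; 10 min room temperature; NADPH regeneration solution added, 1 h; reaction stopped with luciferin detection reagent; luminescence read after 20 min.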

[4] = molecular target: Voltage-gated inwardly rectifying potassium channel KCNH2 (Homo sapiens) (UniProt Q12809); assay: Human Ether-a-go-go-Related Gene (hERG) channel small molecule antagonists: fluorescence cell-based qHTS assay (AID 1671200); conditions: hERG-U2OS cells, FluxOR thallium flux fluorescence; series mostly up to 76.8 µM;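 further: hERG-expressing U2OS cells given a thallium stimulus after FluxOR II dye loading; nearly all actives have a fitted effect of over 50% in size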
Voltage-gated inwardly rectifying potassium channel KCNH2 (Homo sapiens), sequence (Q12809 whole entry, looked up): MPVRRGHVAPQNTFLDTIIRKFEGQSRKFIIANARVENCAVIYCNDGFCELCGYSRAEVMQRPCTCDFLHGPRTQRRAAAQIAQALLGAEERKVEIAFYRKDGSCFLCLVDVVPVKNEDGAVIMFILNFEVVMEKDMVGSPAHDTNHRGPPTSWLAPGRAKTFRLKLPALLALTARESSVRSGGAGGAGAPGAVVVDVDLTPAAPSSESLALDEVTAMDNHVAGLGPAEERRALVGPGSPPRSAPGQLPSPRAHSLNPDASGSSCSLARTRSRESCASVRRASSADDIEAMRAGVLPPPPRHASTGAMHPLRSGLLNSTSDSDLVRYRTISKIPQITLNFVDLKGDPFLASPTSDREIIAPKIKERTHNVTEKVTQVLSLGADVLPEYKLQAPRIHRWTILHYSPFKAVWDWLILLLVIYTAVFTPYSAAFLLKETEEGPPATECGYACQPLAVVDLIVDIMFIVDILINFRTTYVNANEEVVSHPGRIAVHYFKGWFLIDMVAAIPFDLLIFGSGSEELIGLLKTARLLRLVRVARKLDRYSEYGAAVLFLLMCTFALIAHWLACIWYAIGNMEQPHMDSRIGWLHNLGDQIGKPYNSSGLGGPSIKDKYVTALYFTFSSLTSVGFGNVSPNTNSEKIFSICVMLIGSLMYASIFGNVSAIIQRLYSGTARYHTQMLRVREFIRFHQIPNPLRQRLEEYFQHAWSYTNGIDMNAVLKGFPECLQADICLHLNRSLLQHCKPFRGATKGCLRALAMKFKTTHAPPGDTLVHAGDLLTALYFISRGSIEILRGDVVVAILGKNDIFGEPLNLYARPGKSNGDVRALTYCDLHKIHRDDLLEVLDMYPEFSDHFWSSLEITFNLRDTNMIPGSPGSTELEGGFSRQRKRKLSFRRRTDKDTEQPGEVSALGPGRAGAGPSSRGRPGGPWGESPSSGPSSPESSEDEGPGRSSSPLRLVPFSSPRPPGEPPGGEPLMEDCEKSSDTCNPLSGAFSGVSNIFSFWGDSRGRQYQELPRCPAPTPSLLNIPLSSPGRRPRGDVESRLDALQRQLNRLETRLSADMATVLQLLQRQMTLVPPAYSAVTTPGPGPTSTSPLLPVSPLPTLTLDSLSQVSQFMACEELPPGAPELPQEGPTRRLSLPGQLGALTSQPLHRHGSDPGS
Procedure, shortened: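 First, 1000 cells per well are seeded and cultured overnight at 37 C. Next, FluxOR II dye is loaded for 1 h at room temperature, protected from light. After 10 more minutes, stimulus is added and fluorescence is read.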

[5] = molecular target: Cytochrome P450 3A4 (Homo sapiens) (UniProt P08684); assay: Cytochrome P450 Family 3 Subfamily A Member 4 (CYP3A4) small molecule antagonists: luciferase reporter qHTS assay (AID 1671201); conditions: P450-Glo CYP3A4 enzyme, luciferin luminescence, 1 h; series mostly up to 115 µM; further: nearly all actives have a fitted effect of over 50% in size; further: potency means the concentration at half of the fitted maximal effect
Cytochrome P450 3A4 (Homo sapiens), sequence (P08684 whole entry, looked up): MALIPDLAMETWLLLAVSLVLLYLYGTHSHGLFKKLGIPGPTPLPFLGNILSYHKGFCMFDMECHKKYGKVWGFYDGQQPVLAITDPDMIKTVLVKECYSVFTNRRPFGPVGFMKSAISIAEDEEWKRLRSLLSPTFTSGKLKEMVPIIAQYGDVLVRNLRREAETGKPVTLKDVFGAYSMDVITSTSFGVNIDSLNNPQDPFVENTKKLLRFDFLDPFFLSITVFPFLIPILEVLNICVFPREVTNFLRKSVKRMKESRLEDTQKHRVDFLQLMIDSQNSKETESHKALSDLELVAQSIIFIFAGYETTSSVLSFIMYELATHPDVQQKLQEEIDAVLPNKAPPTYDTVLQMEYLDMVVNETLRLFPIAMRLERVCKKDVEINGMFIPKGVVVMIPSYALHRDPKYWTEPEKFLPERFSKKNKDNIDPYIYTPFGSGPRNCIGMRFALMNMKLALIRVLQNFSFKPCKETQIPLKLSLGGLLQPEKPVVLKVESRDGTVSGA
Procedure, shortened: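 Enzyme and proluciferin substrate are mixed with test chemicals for 10 min, then NADPH regeneration system drives turnover for 1 h at room temperature. A detection reagent halts the reaction; luminescence after 20 min gives relative activity.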
On the % scale 0 is the no-effect control and ±100 the full control effect.

CCCCCCCCCCOc1cc2c(=O)c(C(=O)OCC)c[nH]c2cc1OCC
inactive: activity change, negative = inhibition [1] 52.8% [at 10.5 µM] | activity change, negative = inhibition [2] 6.88% [at 10.5 µM] | activity change, negative = inhibition [3] 7.05% [at 10.5 µM] | activity change, negative = inhibition [4] 1.67% [at 6.97 µM] | activity change, negative = inhibition [5] 13.5% [at 10.5 µM]

CC(C)(C)c1ccc(-c2ccc(C(C)(C)C)cc2)cc1
inactive: Potency [1] | Potency [2] | Potency [3] | Potency [4] | Potency [5]

C=C[Si](OC(C)=O)(OC(C)=O)OC(C)=O
active: Potency [5] 39.9 µM
inactive: Potency [1] | Potency [2] | Potency [3] | Potency [4]

NCCCC[C@H](N[C@@H](CCc1ccccc1)C(=O)O)C(=O)N1CCC[C@H]1C(=O)O
inactive: Potency [1] | Potency [2]

O=C(CO)[C@@H](O)[C@H](O)[C@@H](O)CO
inactive: Potency [1] | Potency [2] | Potency [3] | Potency [4] | Potency [5]

CCN1C=CN(C)C1C (configuration not stated)
inactive: Potency [1] | Potency [2] | Potency [3] | Potency [4] | Potency [5]

CC(C)c1ccc2ncccc2c1
inactive: Potency [1] | Potency [2] | Potency [4] | Potency [5]
active: Potency [3] 63.3 µM

CC1CCC(CO)CC1 (configuration not stated)
inactive: Potency [1] | Potency [2] | Potency [3] | Potency [4] | Potency [5]

CCOC(=O)CCC(=O)OCC
inactive: Potency [1] | Potency [3] | Potency [4] | Potency [5]
active: Potency [2] 35.6 µM

CCNS(=O)(=O)c1ccc(C)cc1
inactive: Potency [2] | Potency [4] | Potency [5]
active: Potency [1] 20.6 µM | Potency [3] 41.1 µM

CCOC(=O)COC(=O)c1ccccc1C(=O)OCC
active: Potency [1] 20 µM | Potency [2] 31.7 µM | Potency [3] 7.96 µM
inactive: Potency [4] | Potency [5]
